{"source": "PubChem BioAssay AID2314", "about": "(National Center for Advancing Translational Sciences (NCATS), 2010)", "note": "Screen size: about 300,000 compounds; about 37,000 (12%) were called active. The full list was thinned out, with actives kept by preference. Unmarked numbers belong to inactive results. Rule as the data show it: active = max response mostly above about 13% (no sharp cut-off); inactive = mostly below about 14%.", "data": [{"assay": "Cycloheximide Counterscreen for Small Molecule Inhibitors of Shiga Toxin; also: read at 38.3 µM for the half of the compounds with a filed dose; 0% is about no effect", "conditions": "cell reporter, cycloheximide protein synthesis inhibition counterscreen; stronger effect = higher value", "values": [{"smiles": "O=C(Cc1c(Cl)cccc1Cl)NC1CC1", "max response": "-4.84%"}, {"smiles": "Cc1ccsc1/C=N/Nc1ccc(Cl)nn1", "max response": "14% (active)"}, {"smiles": "COc1ccc(N2C(=O)/C(=C\\c3ccco3)N=C2SCC(N)=O)cc1Cl", "max response": "1.81%"}, {"smiles": "O=C(CNC(=O)c1cccnc1)N/N=C/c1cccnc1", "max response": "-3.21%"}, {"smiles": "Brc1ccc(-c2noc(-c3ccccc3)n2)o1", "max response": "60.7% (active)"}, {"smiles": "CC(=O)Oc1ccccc1C1=NN(C(C)=O)C(c2ccccc2)C1", "note": "(configuration not stated)", "max response": "9.57%"}, {"smiles": "COc1cc(NC(=O)CN2C(=O)NC(C)(c3ccc(OC(F)F)cc3)C2=O)cc(OC)c1OC", "note": "(configuration not stated)", "max response": "-2.19%"}, {"smiles": "C=C(C)COc1ccc(-c2ncncc2-c2ccc(OC)cc2)c(O)c1", "max response": "13.2%"}, {"smiles": "O=C1N(Cc2ccc3c(c2)OCO3)c2ccccc2C1(O)c1c[nH]c2ccccc12", "note": "(configuration not stated)", "max response": "-2.27%"}, {"smiles": "COc1ccc(CN2CCN(Cc3ccc(OC)c(OC)c3OC)CC2)cc1", "max response": "-4.12%"}, {"smiles": "Cc1nn(-c2ncc(C(F)(F)F)cc2Cl)c(=O)n1-c1ccccc1", "max response": "0.461%"}, {"smiles": "COc1ccc(-c2[nH]nc(-c3ccccc3)c2-c2nc3ccccc3[nH]2)cc1", "max response": "-1.76%"}, {"smiles": "Cc1c(C(=O)OC(C)C)sc(NC(=O)c2cccnc2)c1C#N", "max response": "1.72%"}, {"smiles": "CC(C)(C)c1nnc(NC(=O)C2c3ccccc3Oc3ccccc32)s1", "max response": "-2.51%"}, {"smiles": "CSCCC(NS(=O)(=O)c1ccc(C)cc1)C(=O)N1CCCC1", "note": "(configuration not stated)", "max response": "-0.967%"}, {"smiles": "O=C(Nc1ccc(S(=O)(=O)N2CCCCCC2)cc1)c1c(F)cccc1F", "max response": "16.3% (active)"}, {"smiles": "CC1(C)Cc2c(sc(NC(=O)C(=O)NCC3CCCO3)c2C(=O)O)CO1", "note": "(configuration not stated)", "max response": "0.548%"}, {"smiles": "COc1cc2c(cc1OC)CC1(CCCCC1)N=C2", "max response": "-2.87%"}, {"smiles": "O=c1[nH]n(-c2ccc([N+](=O)[O-])cc2)c(=O)c2ccccc12", "max response": "-2.65%"}, {"smiles": "OCCn1c(-c2ccccc2)csc1=Nc1ccccc1", "max response": "38.9%"}, {"smiles": "c1ccc2c(C[n+]3csc4ccccc43)cccc2c1", "max response": "9.31%"}, {"smiles": "COCC1CCN(C(=O)C2CCC(=O)N(Cc3cccc(C(F)(F)F)c3)C2)CC1", "note": "(configuration not stated)", "max response": "29.7% (active)"}, {"smiles": "CCOC(=O)/C=c1\\s/c(=C\\c2ccc(C#N)cc2)c(=O)n1CC(=O)Nc1cccc(C)c1C", "max response": "-1.86%"}, {"smiles": "CCCC1CCC(=NNC(=S)NCCc2ccccc2)CC1", "note": "(configuration not stated)", "max response": "13.6%"}, {"smiles": "Cc1ccc(C(=O)NNC(=O)OC(C)(C)C)c(Cl)c1", "max response": "23.3% (active)"}, {"smiles": "CN(c1ccc(C(=O)N2CCc3ccccc3C2)cc1)S(C)(=O)=O", "max response": "18.8%"}, {"smiles": "C=CCn1c(CSc2nc3ccccc3s2)nnc1SCC(=O)NCc1ccco1", "max response": "0.347%"}]}]}
